The panel holds about 83,000 compounds, 20% with a hit somewhere; the sample as a whole holds those more often.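 Results are percent growth after 48 hours of single-concentration exposure. 100 means growth as in untreated cells, lower positive values show inhibition; negative values down to -100 show cell death.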 A number with no mark means an inactive call. The source made the active and inactive calls. Rule for the calls: active = growth percent below 10; inactive = the rest.

The assay has as its system HL-60(TB) leukemia. Briefly: NCI-60 one-dose screen, 48 h (100 = growth as untreated, 0 = no growth, -100 = all killed). Particulars: 10 µM unless noted.
For the compound `COc1ccc(CCNc2nc3c(c(=O)n(Cc4ccc(Br)cc4)c(=O)n3C)n2C)cc1OC`, the growth was 28.6%.
`O=[N+]([O-])c1ccc(Oc2cc(Cl)c(Cl)cc2Cl)c(C(F)(F)F)c1`: the growth was 104%.
Under `Cc1ccc(-c2nc([P+](c3ccccc3)(c3ccccc3)c3ccccc3)c(Nc3ccccc3)o2)cc1` stands -48.4% (active).
Under `CCCc1nc2ccccn2c1Nc1ccc(C(=O)NO)cc1` stands 111%; under `COc1cc(-c2nc3ccccc3[nH]2)ccc1OCc1nnc(-c2ccc(Br)cc2)o1`, 84.2%.
Under `CCOC(=O)c1ccc(NC(=O)Nc2ncc(Cl)cc2Cl)cc1` stands 95.5%; under `COC(=O)c1cc(O)c2cc3c(cc2c1-c1cc(OC)c(OC)c(OC)c1)OCO3`, 5.92% (active); under `C#Cc1cccc(Nc2nc(C)nc3cc(NC(=O)CCl)ccc23)c1`, -58% (active).
Turning to `Brc1ccc(-c2cn3ccnc3c(-c3ccc(Br)cc3)n2)cc1`, the growth was 30.2%.
For `O=C1/C(=C\C(Cl)=C/c2ccc([N+](=O)[O-])cc2)SC(=S)N1CCc1ccc(O)cc1`, the growth was 2.21% (active).
Under `c1ccc(-c2nc3ccccc3[nH]2)c(OCCCCCOc2ccccc2-c2nc3ccccc3[nH]2)c1` stands 22%; under `CN1C(=O)/C(=C\c2nc([P+](c3ccccc3)(c3ccccc3)c3ccccc3)c(N3CCOCC3)o2)SC1=S`, -15.1% (active).
In the case of `COc1ccc(CNC(=O)c2c(C)n([O-])c3ccccc3[n+]2=O)cc1`, the growth is 101%.
Consider `CN(C)C=Nc1cc(Cl)ccc1Cl`, for which the growth was 102%.

The record behind these values is PubChem BioAssay (NCI).
